# CYP2C19 inh: inhibitors of human CYP2C19. CYP2C19 Supersomes, luciferin-H EGE luminescence, 30 min. inhibition, % at 5 µM. 96,000 tested, 21% active. AID 778;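 active = CYP2C19 inhibition above a set limit at 5 µM in the primary screen, cut at about 50% in these data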
# Target sequence (P33261 whole entry, looked up): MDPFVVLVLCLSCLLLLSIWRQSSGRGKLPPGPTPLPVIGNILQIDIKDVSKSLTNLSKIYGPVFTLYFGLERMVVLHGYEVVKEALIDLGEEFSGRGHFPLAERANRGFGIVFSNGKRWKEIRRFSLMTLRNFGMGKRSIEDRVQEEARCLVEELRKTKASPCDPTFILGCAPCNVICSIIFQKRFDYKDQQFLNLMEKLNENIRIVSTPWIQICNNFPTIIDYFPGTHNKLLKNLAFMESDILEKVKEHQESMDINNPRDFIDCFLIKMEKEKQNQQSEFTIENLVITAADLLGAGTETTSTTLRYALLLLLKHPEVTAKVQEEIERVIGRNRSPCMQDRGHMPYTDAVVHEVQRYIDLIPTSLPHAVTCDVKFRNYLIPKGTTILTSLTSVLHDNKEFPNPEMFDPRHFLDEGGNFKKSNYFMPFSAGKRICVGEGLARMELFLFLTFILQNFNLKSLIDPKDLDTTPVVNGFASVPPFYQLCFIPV
# CYP2C9 inhib: inhibitors of human CYP2C9. CYP2C9 Supersomes, luciferin-H conversion, luminescence. inhibition, % at 5 µM. 96,000 tested, 20% active. AID 777;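 active = blocking of liver enzyme CYP2C9 beyond about 50% at 5 µM, limit read from the data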
# Mac1 fbg inh: blocks human CD11b/CD18 adhesion to fibrinogen; P05107+P11215; K562 CD11b/CD18 adhesion to fibrinogen, ATPlite luminescence; Mn2+ added to activate the integrin; inhibition, % at 10 µM; 93,000 tested, 0.54% active; AID 1497;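 active = primary inhibition of 50% or more at 10 µM, then 40% or more on retest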
# Mac1 fbg enh: CD11b/CD18-fibrinogen binding enhancement | K562 CD11b/CD18 adhesion to fibrinogen, ATPlite luminescence | activation, % at 10 µM | 93,000 tested, 0.07% active | AID 1499;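 active = 10 µM primary screen giving 50% or more activity, confirmed by 40% or more on retest at that dose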
# CYP2C19 act: activators of human cytochrome P450 2C19. P33261. recombinant CYP2C19, luciferin-H EGE luminescence; hits give high values; 0 = fully inhibited enzyme, 1 = untreated enzyme. activation factor at 5 µM. 96,000 tested, under 10 active;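 active = activation factor of at least 2 at 5 µM in the primary screen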
# CYP2C9 activ: activators of human CYP2C9 | P11712 | recombinant CYP2C9, luciferin-H conversion, luminescence; hits give high values; factor 1 = untreated enzyme, 0 = blocked | activation factor at 5 µM | 96,000 tested, 1.4% active | AID 1024;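 active = activation factor of 2 or more for CYP2C9 at a 5 µM dose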
# A number is an active result; i = inactive; nt = no result given. Most compounds without a hit are left out; they make up all but 28% or so of the library.
SMILES,CYP2C19 inh,CYP2C9 inhib,Mac1 fbg inh,Mac1 fbg enh,CYP2C19 act,CYP2C9 activ
Cc1cc(/C=N\NC(=O)c2cccs2)c(C)n1-c1ccc2ncccc2c1,i,i,i,i,i,i
CCOC(=O)c1sc(=S)n(-c2cccc(C(F)(F)F)c2)c1SC,i,60.7,nt,nt,i,i
COc1ccc(-c2c(C)n([O-])c(C)c(C)[n+]2=O)cc1,i,i,i,i,i,i
Nc1cccc(S(=O)(=O)c2cccc(N)c2)c1,i,i,i,i,i,3
Cc1ccc2[nH]c3c(c2c1)CN(C(=O)CN1CC(C)OC(C)C1)CC3 (stereo not drawn),70.7,i,i,i,i,i
Cn1c(NC(=O)c2ccc(Br)o2)cc(=O)n(C)c1=O,i,i,i,i,i,i
COc1ccc(S(=O)(=O)N2CCCCCC2)cc1N(C)S(=O)(=O)c1ccc(Cl)cc1,i,i,nt,nt,i,i
CCOc1ccc(NC(=S)N2CCc3cc(OC)c(OC)cc3C2COc2ccc3c(C)cc(=O)oc3c2)cc1 (stereo not drawn),nt,nt,i,i,nt,nt
O=C(COc1ccc(S(=O)(=O)Nc2ccccc2)cc1)N1CCOCC1,i,i,i,i,i,i
CC(/C=C/C=C/c1ccccc1)=N/NC(=O)CNc1ccc(C)cc1,i,i,i,i,i,i
COc1cc(C)c(CN2CCCCC2CO)cc1C (stereo not drawn),i,i,i,i,i,i
CN(Cc1ccccc1)C(=O)CCNS(=O)(=O)c1ccc2c(c1)oc(=O)n2C,i,i,i,i,i,i
CN(C)c1ccnc(-n2cccc2/C=N/OCc2cccc(F)c2)c1C#N,97,i,i,i,i,i
Cc1ccc(-c2csc(N(C)C(=O)c3c(C)nn(-c4ccccc4)c3Cl)n2)cc1,i,73.8,i,i,i,i
COc1ccc(C(=O)n2c(-c3ccco3)nc3ccccc32)cc1,54.2,61.0,i,i,i,i
Cc1c(C)n(C(=O)CN2CCN(c3ccccc3)CC2)c2ccccc12,56.2,i,i,i,i,i
CCOC(=O)C1CCN(C(=O)c2ccccc2N(C)S(C)(=O)=O)CC1,i,i,i,i,i,i
O=C(CCC(=O)NNC(=S)Nc1ccccc1)NCc1ccccc1,i,i,i,i,i,i
CCC(C)NC(=O)COC(=O)c1cc([N+](=O)[O-])ccc1Sc1nc(C)cs1 (stereo not drawn),i,i,i,i,i,i
CC(=O)Nc1cccc(OCC(=O)NS(=O)(=O)c2ccc(Cl)cc2)c1,i,i,i,i,i,i
COc1ccccc1NC(=O)C1=C(C)NC(=O)NC1c1ccccc1F (stereo not drawn),i,i,i,i,i,i
CCC(=O)Nc1ccc(S(=O)(=O)N2CCc3ccccc3C2)cc1,86.2,i,i,i,i,i
CCc1c(C)nc2ncnn2c1N1CCC(C(=O)N2CCN(c3ccc(F)cc3)CC2)CC1,60.6,i,i,i,i,i
Cc1cc(C)c(S(=O)(=O)c2c(C)cccc2C)c(Cl)n1,74.7,i,nt,nt,i,i
COn1c(C)c(C(C)=O)c2c3nonc3ccc21,61,50,i,i,i,i
SMILES,CYP2C19 inh,CYP2C9 inhib,Mac1 fbg inh,Mac1 fbg enh,CYP2C19 act,CYP2C9 activ
O=C(CN1CCC(C(=O)c2ccc(F)cc2)CC1)Nc1ccccc1,i,57,i,i,i,i
O=C(Nc1ccccc1)c1ccc(NCCc2ccccc2)c([N+](=O)[O-])c1,nt,nt,i,i,nt,nt
CCOC(=O)N1CCN(c2ccccc2O)CC1,i,i,i,i,i,i
COc1cccc(C(=O)Cn2c(N3CCCCC3)nc3c2c(=O)n(C)c(=O)n3C)c1,i,i,i,i,i,i
CCS(=O)(=O)N1CCN(C(=O)c2ccc(-c3ccccc3)cc2)CC1,i,i,i,i,i,i
Cc1cc(C2C(C#N)=C(N)SC(N)=C2C#N)c(C)s1,92,i,i,i,i,i
O=C(NCCc1ccncc1)C(F)(F)F,i,i,i,i,i,i
CCCCS(=O)Cc1ccccc1 (stereo not drawn),i,i,i,i,i,i
Cc1ccnc(SCCn2c(N3CCN(c4ccccc4)CC3)nc3c2c(=O)[nH]c(=O)n3C)n1,i,i,i,i,i,i
O=C(NC1CCCC1)c1ccc(CS(=O)(=O)c2cccc(C(F)(F)F)c2)o1,i,i,i,i,i,i
Cc1cc2c(cc1C)N(C(=O)CSC1=NCCS1)C(C)(C)c1ssc(=S)c1-2,78,70,i,i,i,i
N#CC1=C(N)SC(N)=C(C#N)C1CCC1CCCCC1,i,i,101,i,i,i
N#C/C(=C/c1ccc(Sc2nc3ccccc3[nH]2)o1)c1ccccc1F,94.6,90.2,i,i,i,i
CS(=O)(=O)N(CC(=O)N1CCc2ccccc2C1)Cc1ccccc1,86.3,80.1,i,i,i,i
NC(=O)c1ccccc1NS(=O)(=O)c1ccccc1,i,i,i,i,i,2.3
O=C(c1ccc(F)cc1)N1CCN(c2cc(N3CCCCC3)c(F)cc2[N+](=O)[O-])CC1,95,86,i,i,i,i
CCc1nc2cc(Cl)c(Cl)cc2[nH]1,59,i,i,i,i,i
O=C(COC(=O)c1ccccc1NC(=O)c1ccco1)NCCC1=CCCCC1,i,84,i,i,i,i
CN(Cc1ccccc1)c1nc(N)c([N+](=O)[O-])c(NCc2ccccc2)n1,nt,nt,i,i,nt,nt
COc1cc(NC(=O)c2ccccc2[N+](=O)[O-])ccc1NC(=O)C(C)C,nt,nt,i,i,nt,nt
CCOc1ccc(NC(=O)Cn2nnc(-c3ccccc3NC(=O)c3cccs3)n2)cc1,i,50,i,i,i,i
COc1oc(-c2ccccc2)nc1C(F)(F)F,i,i,i,i,i,i
CCOc1ccc(CCNC(=O)C2CCC(=O)N2C2CCCCC2)cc1OCC (stereo not drawn),64,i,nt,nt,i,i
COC(=O)c1ccc(S(=O)(=O)N(Cc2cc3cc4c(cc3[nH]c2=O)OCO4)C2CCCCC2)cc1,i,i,i,i,i,i
CCOCC(=O)Nc1ccc(S(=O)(=O)N2CCOCC2)cc1,i,i,i,i,i,i
SMILES,CYP2C19 inh,CYP2C9 inhib,Mac1 fbg inh,Mac1 fbg enh,CYP2C19 act,CYP2C9 activ
Cc1ccccc1CN1CCN(Cc2ccccc2C(F)(F)F)CC1,91,i,i,i,i,i
O=C(Nc1nccs1)c1ccccc1N=Cc1ccccc1,93,80,nt,nt,i,i
c1ccc(-n2ncc3c(N4CCN(c5ccccn5)CC4)nc(N4CCCCCC4)nc32)cc1,i,i,i,i,i,i
O=C(CSc1ccccn1)c1ccc(F)cc1,i,i,i,i,i,i
Cc1c(-n2cc(C(=O)c3ccccc3O)cc(C#N)c2=O)c(=O)n(-c2ccccc2)n1C,i,i,i,i,i,i
COc1ccc(OCCn2c(NC(=O)c3ccco3)nc3ccccc32)cc1,i,i,i,i,i,i
O=C(NCCc1nc2ccccc2[nH]1)/C(=C/c1ccco1)NC(=O)c1ccc(Br)cc1,nt,nt,i,i,nt,nt
CCN1CCN(C(c2ccc(F)cc2)c2nnnn2Cc2cccs2)CC1 (stereo not drawn),i,i,i,i,i,i
Cc1ccc(-c2csc3nc(SCC(=O)N(C)C)n(Cc4ccccc4)c(=O)c23)cc1,nt,nt,i,i,nt,nt

# Source: PubChem BioAssay (Sanford-Burnham Center for Chemical Genomics)
